# Legend:
# Conditions in all cases: concentration: 1 μM, replicates: in singlicate; n = 1
# [1] = tested on: MYLK
# [2] = tested on: MYO3A
# [3] = tested on: MYO3B
# [4] = tested on: T1, NDR1
# T1 construct: gene STK38
# [5] = tested on: NDR2
# [6] = tested on: NEK10
# [7] = tested on: NEK11
# [8] = tested on: NEK1
# [9] = tested on: NEK2
# [10] = tested on: NEK3
# [11] = tested on: NEK4
# [12] = tested on: NEK5
# [13] = tested on: NEK6
# [14] = tested on: NEK7
# [15] = tested on: NEK9
# [16] = tested on: T2, NIK
# T2 construct: gene MAP3K14
# [17] = tested on: T3, NIM1
# T3 construct: gene MGC42105
# [18] = tested on: NLK
# [19] = tested on: T4, OSR1
# T4 construct: gene OXSR1
# [20] = tested on: PAK1
# 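Note: KINOMEscan kinase panel screen.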
Structure (SMILES),%Inh [1],%Inh [2],%Inh [3],%Inh [4],%Inh [5],%Inh [6],%Inh [7],%Inh [8],%Inh [9],%Inh [10],%Inh [11],%Inh [12],%Inh [13],%Inh [14],%Inh [15],%Inh [16],%Inh [17],%Inh [18],%Inh [19],%Inh [20]
Nc1ncnc2c1ncn2-c1cccc2ccccc12 [SKF-97184],0%,0%,27%,29%,4%,0%,27%,11%,0%,31%,0%,0%,0%,0%,0%,2%,13%,0%,0%,3%
Cc1nn2c(=O)cc(N3CCOCC3)nc2n1Cc1cccc(Cl)c1Cl [GSK2342769],16%,0%,0%,0%,0%,0%,0%,0%,2%,0%,9%,0%,0%,0%,0%,0%,12%,0%,8%,9%
CCCNC(=O)Nc1ccc(Oc2ncnc3ccn(C)c23)cc1,0%,0%,40%,3%,0%,0%,0%,0%,0%,33%,0%,0%,13%,0%,11%,0%,0%,0%,17%,17%
OCCCNc1nccc(-c2c(-c3cccc(C(F)(F)F)c3)nn3cc(C(F)(F)F)ccc23)n1 [GW630813],10%,43%,0%,9%,18%,0%,5%,0%,0%,0%,0%,5%,0%,0%,1%,0%,0%,92.7%,0%,0%
COC(=O)c1c(-c2ccccc2)c2cc(Br)ccc2c(=O)n1Cc1ccc(NC(=O)CCC(=O)O)cc1,29%,100%,0%,0%,0%,0%,0%,0%,0%,13%,1%,0%,7%,18%,11%,0%,2%,0%,14%,15%
Nc1nc(-c2ccccc2F)c(-c2ccnc3ccccc23)s1 [GW560459],11%,20%,0%,16%,0%,3%,0%,7%,0%,1%,0%,0%,0%,8%,53%,17%,22%,27%,4%,18%
O=C(Nc1n[nH]c2nc(-c3ccccc3)c(Cl)cc12)C1CC1 [SB-734909],37%,0%,12%,8%,0%,0%,11%,0%,0%,33%,23%,11%,0%,0%,2%,13%,6%,11%,0%,0%
COC(=O)c1c(-c2ccccc2)c2cc(C)ccc2c(=O)n1Cc1ccccc1,0%,0%,0%,0%,0%,0%,0%,0%,0%,24%,0%,0%,0%,0%,0%,100%,0%,0%,0%,24%
COc1cc(Nc2ccnc3ccc(C(F)(F)F)cc23)cc(OC)c1OC [GW577382],0%,12%,10%,13%,1%,10%,0%,0%,0%,3%,5%,13%,2%,3%,13%,0%,85%,73%,14%,0%
COc1cc(OC)cc(-c2cc3cnc(N)nc3nc2NC(=O)NC(C)(C)C)c1,7%,0%,0%,0%,0%,0%,0%,0%,3%,33%,0%,0%,0%,1%,0%,1%,0%,0%,0%,0%
Cn1c(=O)c(F)c(Nc2ccc(I)cc2F)c2c(=O)n(OC[C@H](O)CO)cnc21,22%,0%,28%,7%,3%,0%,0%,0%,14%,35%,0%,4%,30%,0%,0%,0%,0%,0%,0%,0%
Cc1ccccc1COc1cc(-n2cnc3cc(Cl)ccc32)sc1C(N)=O [GW813349],5%,0%,0%,3%,1%,0%,0%,0%,5%,13%,0%,6%,0%,4%,0%,9%,5%,0%,0%,0%

# — PMC5540273 (PLoS ONE, 2017)
